CHRM1 PAM = potentiates human M1 receptor response to acetylcholine; activation, % at 3 µM; CHO-K1 hM1, Fluo-8 calcium fluorescence, ACh EC20; 0% = ACh EC20, 100% = maximal ACh; actives 0.088% (n = 360,000); AID 588819; in the data active means activation above about 19%, passing the limit was not always enough
Target sequence (P11229 whole entry, looked up): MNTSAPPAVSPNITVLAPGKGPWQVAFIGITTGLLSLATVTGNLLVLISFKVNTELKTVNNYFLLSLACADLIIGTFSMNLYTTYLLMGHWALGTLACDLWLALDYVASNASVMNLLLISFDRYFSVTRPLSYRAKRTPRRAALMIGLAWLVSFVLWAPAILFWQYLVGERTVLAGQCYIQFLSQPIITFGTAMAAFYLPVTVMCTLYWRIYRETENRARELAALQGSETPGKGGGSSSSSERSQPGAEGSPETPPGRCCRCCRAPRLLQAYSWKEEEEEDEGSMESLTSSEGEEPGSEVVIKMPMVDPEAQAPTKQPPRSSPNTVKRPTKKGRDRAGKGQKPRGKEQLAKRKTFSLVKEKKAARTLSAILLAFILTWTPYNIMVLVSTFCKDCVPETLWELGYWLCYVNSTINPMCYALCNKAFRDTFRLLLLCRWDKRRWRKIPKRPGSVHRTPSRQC
CHO-K1 Ca antag = nonselective inhibitor or artifact in parental CHO-K1 cells; actives 0.6% (n = 360,000); AID 602250; ATP-induced calcium, Fluo-8 fluorescence; inhibition, % at 3 µM;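 active means inhibition above a per-plate cutoff, the plate's mean sample inhibition plus 3 SD, cut at about 24% in these data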;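 further: 0% = DMSO plus EC80 ATP and 100% = DMSO alone without ATP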
M1 ag parental = M1 agonist counterscreen hit in parental CHO-K1 cells | Fluo-8 calcium fluorescence; scaled to maximal ATP response, vehicle zero | activation, % at 3 µM | actives 0.48% (n = 360,000) | AID 602248; in the data active means activation above about 15%;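 further: untransfected CHO-K1 host cells lacking M1 receptor as counterscreen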
M1 ag = agonists of human M1 muscarinic receptor; P11229; CHO-K1 hM1, Fluo-8 calcium fluorescence, agonist mode; 0% DMSO, 100% acetylcholine EC100; activation, % at 3 µM; actives 0.33% (n = 360,000);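 active means activation above the run's mean compound activation plus 3 SD, cut at about 16% in these data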;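 further: peak over basal fluorescence ratio within a 140 s kinetic read after compound addition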
CHRM1 antagonist = blocks human M1 muscarinic receptor; inhibition, % at 3 µM; CHO-K1 hM1, Fluo-8 calcium fluorescence, ACh EC80 antagonist; AID 588852; actives 1.3% (n = 360,000);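 active means percent inhibition above its own plate's cutoff, namely the mean of that plate's compound wells plus 3 SD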;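 further: peak over basal fluorescence ratio during 140 s after agonist addition; 0% = ACh EC80 plus DMSO and 100% = DMSO alone without agonist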
M1 PAM parental = counter-screen for M1 PAMs: effect in parental CHO-K1 cells; ATP EC20, Fluo-8 calcium fluorescence; 0% at ATP EC20, 100% at ATP max; activation, % at 3 µM; actives 0.02% (n = 360,000); AID 602247;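 active means activation above the run cutoff, the mean activation of all test compounds plus 3 SD, cut at about 40% in these data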;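 further: peak over basal fluorescence ratio in a 140 s read after ATP addition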
* hit, by the source's call. Hits are enriched below; roughly 2.3% of the tested compounds scored in any of these assays.

SMILES	CHRM1 PAM	CHO-K1 Ca antag	M1 ag parental	M1 ag	CHRM1 antagonist	M1 PAM parental
c1ccc(CCNc2ncnc3ccccc23)cc1	-12	32*	10	-4	24	-3
O=C(NCc1ccccn1)c1ccc(OC2CCN(Cc3ccccc3)CC2)cc1	-10	8	1	-6	15	-22
NC(=O)CCN1CCN(CCOC2Cc3cc(Cl)ccc3Sc3ccccc32)CC1 (configuration not stated)	-8	-5	4	-11	-2	12
CC1CCN(C(=O)COC(=O)CSc2ccc(C(N)=O)cc2[N+](=O)[O-])CC1	-1	-8	3	-3	-1	4
COc1ccc(C2c3c(-c4ccccc4O)n[nH]c3C(=O)N2Cc2ccco2)cc1OC (configuration not stated)	1	-9	1	-4	-9	15
COc1ccc(NC(=O)CN(C)C(=O)C(C)Oc2ccc(Br)cc2)cc1 (configuration not stated)	1	-2	1	-1	1	5
O=C(c1cc(COc2cccc(C(F)(F)F)c2)on1)N1CCC(Oc2cccnc2)CC1	-14	24*	14	2	37*	-25
CCCCN1C(=O)C(CC(=O)NC2CC2)CC(C(=O)N(CC)CC)=C1C (configuration not stated)	-1	-11	0	-3	-1	8
O=C(COC(=O)c1cccnc1Cl)c1ccccc1	3	-21	1	-4	-2	14
O=C(N/N=C/c1ccccc1C(=O)O)C(=O)N1CCCCC1	14	-4	19*	-6	-6	27
O=C(Nc1ccncc1)Nc1cccc(Cl)c1	-10	3	14	5	18	2
O=C(/C=C/c1cccs1)Nc1nccs1	11	-11	0	-3	-13	9
COC(=O)[C@]1(CC(C)C)N[C@H](c2ccc(-c3ccc(C(C)=O)cc3)cc2)[C@@H]2C(=O)N(C)C(=O)[C@@H]21	30*	-10	0	-2	-5	14
COc1cc(-c2noc(C)c2-c2ccc(N(C)C)nc2)cc(OC)c1OC	-12	-8	32*	34*	20	13
CC(C)N(C(=S)NCc1ccccc1)c1ccccc1	3	-1	0	-12	-4	14
COc1ccc(C(O)c2cnc(C)n2Cc2ccccc2)cc1 (configuration not stated)	-3	1	2	-4	4	1
CN(C)CC/C=C1\c2ccc(F)cc2Sc2cc(F)c(Cl)cc21	-28	0	2	-9	100*	19
Cc1ccc(S(=O)(=O)c2nnn3c2nc(NC2CCN(Cc4ccccc4)CC2)c2ccccc23)cc1C	-23	8	0	-6	75*	-1
CN(C(=O)COC(=O)c1ccc(S(=O)(=O)N2CCCCCC2)cc1)c1ccccc1	6	-20	1	-7	-12	17
O=C(NNc1ccccc1Br)C(O)(c1cccc(C(F)(F)F)c1)c1cccc(C(F)(F)F)c1	-22	6	5	-9	36*	11
Cc1ccc(-c2cc(C(=O)N/N=C/c3c(C)nn(C)c3C)c3ccccc3n2)c(C)c1	7	24*	0	2	-10	-6
CCCNC(=O)c1cc(C2CCCCN2C(=O)OCCF)on1 (configuration not stated)	10	-10	1	-8	-12	18
Cc1ccc(NC(=O)C(OC(=O)c2ccc(F)cc2)c2ccccc2)cc1Cl (configuration not stated)	-8	1	2	6	40*	9
O=C(NCCN1CCOCC1)c1ccc2c(c1)N(Cc1ccccc1F)C(=O)CS2	-18	-14	0	-3	59*	21
COc1ccc(S(=O)(=O)N(C)C[C@H]2Oc3c(NS(=O)(=O)c4cn(C)cn4)cccc3C(=O)N([C@H](C)CO)C[C@@H]2C)cc1	8	-10	0	-4	-3	1
SMILES	CHRM1 PAM	CHO-K1 Ca antag	M1 ag parental	M1 ag	CHRM1 antagonist	M1 PAM parental
C=CCN1C(=O)CSc2ccc(C(=O)NCc3ccc(F)cc3)cc21	-10	-17	5	-3	15	10
CCCCOC(=O)Cn1c(=O)n(CC(=O)OCCCC)c2ccccc21	1	-6	0	-4	-4	8
COC(=O)c1ccc(CN2CCC(CO)(Cc3cccc(OC)c3)CC2)cc1	-28	4	0	-7	75*	5
O=c1oc2c(O)cccc2cc1-c1nc2ccccc2[nH]1	-9	11	13	18*	10	-8
CC(C)[C@@H](C(=O)NCC1CCC(C(=O)O)CC1)n1nnc2ccccc2c1=O (some centres not stated)	2	-1	0	-3	-1	0
CN(C)CC/C=C1\c2cc(Cl)ccc2Sc2cc(F)c(F)cc21	-27	-2	2	-5	100*	15
COc1ccc(C(CNC(=O)c2ccc(Cl)c(NC(=O)c3cccs3)c2)N2CCCC2)cc1 (configuration not stated)	-27	-12	2	-6	46*	14
Nc1nonc1-n1nnc(C(=O)N/N=C/c2ccccc2Br)c1CN1CCCC1	3	-14	0	-5	-1	6
c1ccc(Sc2ccccc2CN2CCCC2)cc1	-24	2	1	-9	79*	4
CCNc1nc(NC(C)C)nc(N(C#N)Cc2ccccc2)n1	-2	-3	16*	-6	6	13
CN1C(=O)[C@H]2[C@@H](/C=C/c3ccccc3)N3C(=O)CN(Cc4ccccn4)C(=O)[C@@]3(C)[C@H]2C1=O	13	-19	1	0	-11	17
O=C(CSc1ccc2nnc(-c3cccnc3)n2n1)NCc1ccc2c(c1)OCO2	-27	-4	0	-10	64*	12
CCCCNC(=O)COC(=O)c1c2c(nc3ccccc13)CCC2	-10	10	3	-7	9	-8
CNC(=O)C(=O)NCC1OCCN1S(=O)(=O)c1ccc(OC)c(OC)c1 (configuration not stated)	1	-11	0	-2	-3	6
COc1cccc(NC(=O)Nc2nc(-c3ccc(OC)c(OC)c3)cs2)c1	-13	18	11	3	31*	-27
CCOC(=O)CN1C(=O)Nc2ccc(Br)cc2C1c1ccccc1 (configuration not stated)	-22	2	0	-6	50*	-4
Cc1cc(C)c(C)c(OCCCCN(C)Cc2ccccc2)c1	-29	-4	3	-7	65*	24
COc1ccccc1N1CCN(C(=O)c2ccc3c(c2)CCN3S(C)(=O)=O)CC1	5	-21	2	-3	-10	14
COc1ccc(N2CCN(C(=O)c3ccc(COc4ccc([N+](=O)[O-])cc4)o3)CC2)cc1	-15	-2	14	0	30*	-9
Cc1nn(-c2ccccc2)c(Cl)c1/C=N/O	-1	10	0	-7	7	5
O=C(c1cccc(N2C(=O)c3ccccc3C2=O)c1)N1CCCCCC1	2	-6	1	-3	1	2

Screening results as filed in PubChem.
